Only some compounds are listed: those with a hit (about 2.2% of all), similar ones and a draw of the others.
BaF3 parental – parental Ba/F3 viability inhibition as JAK2V617F counter-screen | CellTiter-Glo ATP luminescence | hit rate 1.1% among 220,000 | AID 1486 | inhibition, % at 5.6 µM;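 active means inhibition above a per-campaign cutoff, the mean inhibition of all tested compounds plus 3 SD, cut at about 27% in these data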;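 further: 0% = DMSO wells and 100% = JAK Inhibitor I control wells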
aSyn UTR inh – 5' untranslated region of α-synuclein, MLPCN primary screen | alpha-synuclein 5'UTR reporter, inhibitor activity | inhibition, % (tested at 7.5 µM) | hit rate 0.82% among 300,000; in the data active means inhibition above about 60%;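 further: H4 neuroglioblastoma cells stably carrying SNCA 5'UTR luciferase fusion; 0% = DMSO wells and 100% = positive control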
KLF5 inh – suppresses KLF5 promoter-driven expression. DLD-1 KLF5 promoter-luciferase reporter, luminescence. inhibition, % at 5 µM. hit rate 0.23% among 290,000. AID 1700;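 active means inhibition above a per-plate limit of that plate's mean compound inhibition plus 3 SD, cut at about 60% in these data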;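 further: 0% = DMSO wells and 100% = LY294002 at 200 µM; higher means less KLF5 promoter-driven luciferase light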
IEC-6 cytotox – IEC-6 cytotoxicity, counter-screen for KLF5 inhibitors. luminescence viability. inhibition, % at 5 µM. hit rate 0.78% among 290,000. AID 1825; in the data active means inhibition above about 22%;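 further: 0% = plate median of test compound wells and 100% = cytotoxic reference compound wells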
APP 5UTR inh – APP translation inhibition; inhibition, % at 2 µM; SH-SY5Y APP 5'UTR-luciferase reporter, luminescence; hit rate 0.82% among 190,000;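 active means inhibition above a set limit, derived from the sample mean plus 3 SD, cut at about 45% in these data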
Ba/F3 V617F tox – lowers viability of Ba/F3 cells expressing EpoR and JAK2V617F. ATP luminescence. inhibition, % at 5.6 µM. AID 1446. hit rate 1.1% among 220,000;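 active means inhibition above the campaign mean plus 3 SD over all tested compounds, cut at about 24% in these data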;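 further: cytokine-independent growth of Ba/F3 cells driven by EpoR plus mutant JAK2; 0% = DMSO-treated cells and 100% = JAK inhibitor I control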
* hit, by the source's call; u = inconclusive; x = no result given.

SMILES	BaF3 parental	aSyn UTR inh	KLF5 inh	IEC-6 cytotox	APP 5UTR inh	Ba/F3 V617F tox
CCSc1nccc(-c2nn(-c3ccc(C)cc3)ccc2=O)n1	37.7*	21.4	6.7	17.4	x	31.4*
Fc1ccc(NC(=S)NCCc2ccccc2)c(F)c1F	53.7*	-43.3	-41.6	-1.8	-1.7	42.3*
O=c1/c(=C\c2cccn2-c2ccccc2)sc2nc3ccccc3n12	1.5	x	-49.0	-3.2	-75.0	-2.5
c1ccc(CCNc2ncnc3ccccc23)cc1	67.6*	-117.0	-67.7	21.2	-88.7	64.9*
Cc1ccc(C(=O)N2C(=O)C(c3ccccc3)Oc3ccccc32)cc1 (centres undefined)	-0.3	92.8*	6.6	1.3	x	-4.4
COc1ccc(C)cc1NC(=O)c1nnn(Cc2cccc(C(F)(F)F)c2)c1N	36.9*	u	39.6	-3.5	0.9	23.7*
COc1ccc(OC)c(Nc2nc(N)c([N+](=O)[O-])c(NC3CCCCC3)n2)c1	x	26.9	-5.8	-1.4	x	x
Cc1ccc(Cn2c(-c3nonc3N)nc3ccccc32)cc1	3.3	23.3	21.4	5.7	5.9	2.6
Cc1ccc(-c2cn3nc(C)c(C)nc3n2)cc1	1.0	72.7*	-49.6	0.4	-46.5	-3.2
COCCNC(=O)Cn1cnc2c(cnn2-c2ccc(C)cc2)c1=O	x	11.6	-38.5	-3.6	x	x
COc1cccc(/C=C2\Oc3ccc(O)cc3C2=O)c1O	x	83.4*	-41.7	5.6	x	x
CCN(CCCNC(=O)CCn1c(=S)[nH]c2cc3c(cc2c1=O)OCO3)c1cccc(C)c1	x	3.5	1.2	0.3	x	x
O=C(NCCCN1CCN(c2cccc(Cl)c2)CC1)c1ccc(N2CCCC2=O)cc1	4.2	9.5	-20.2	-4.6	67.4*	-2.9
CCN1CCN(Cc2ccc(NC(=O)c3ccc(C)c(/C=C/c4cnc(Nc5cc(N6CCNCC6)nc(C)n5)cn4)c3)cc2C(F)(F)F)CC1	x	110.2*	-7.3	x	x	x
COc1ccc(Cl)cc1S(=O)(=O)N1CCN=C1Cc1ccccc1	x	21.5	-22.9	-3.5	x	x
CC[N+]1=CN(c2ccccc2)C(C)=CC1(C)C	52.2*	0.8	-16.9	-2.5	4.8	39.7*
COc1ccc(C(=O)NC2CCCc3c2cnn3-c2cccc(C)c2C)o1 (centres undefined)	x	21.5	19.6	-1.9	x	x
O=C(CN1CCc2ccccc2C1)Nc1ccccc1C(F)(F)F	x	5.6	-36.7	-8.3	x	x
OC(c1cc(-c2ccc(C(F)(F)F)cc2)nc(C(F)(F)F)c1)C1CCCCN1 (centres undefined)	52.8*	103.5*	-1.7	40.0*	x	96.0*
O=C(Cc1ccc(Cl)cc1)Nc1ccc(-c2cc3ccccc3oc2=O)c(Cl)c1	65.3*	96.1*	52.4	47.6*	86.2*	55.9*
C=CCn1c(=O)c(C(=O)NCCN(CC)CC)c(O)c2ccccc21	46.5*	x	-16.5	6.2	-1.9	-1.2
CCc1nnc(N/N=C/c2ccc(-c3ccc([N+](=O)[O-])cc3)o2)n1N	6.3	-13.2	-16.2	9.8	13.8	1.4
CC(=O)Nc1cccc(C(=O)/C=C/c2ccc(F)cc2)c1	-1.0	-103.1	-1.9	2.8	-25.0	-7.3
COc1ccc(CN(C)Cc2nc(Cc3cccc(F)c3)no2)c2cccnc12	61.9*	12.5	8.4	9.2	3.0	46.3*
CC[n+]1c(/C=C2\C=C(C)CC(C)C2)sc2ccccc21 (centres undefined)	62.7*	-10.8	-19.0	-1.3	5.1	62.7*
SMILES	BaF3 parental	aSyn UTR inh	KLF5 inh	IEC-6 cytotox	APP 5UTR inh	Ba/F3 V617F tox
Cc1occc1-c1nnc(SCC(=O)NC2CC2)n1C(C)C	x	-7.2	-27.1	4.4	x	x
O=C(Nc1cccc(-n2cnnn2)c1)C1CCCN(Cc2cccc(C(F)(F)F)c2)C1 (centres undefined)	x	34.7	-10.1	-2.0	x	x
CCOc1ccc(N2C(=O)CC(NC3CCN(C(=O)c4ccc(F)cc4)CC3)C2=O)cc1 (centres undefined)	x	-11.9	-14.7	6.9	x	x
CCCCc1cc(=O)oc2cc(OCC(=O)NCCN3CCOCC3)ccc12	x	17.7	-30.2	1.7	x	x
COc1cccc(/C=C/C(=C2\C(=O)N(c3ccccc3)N=C2C)c2ccc(Br)cc2)c1OC	5.5	x	18.9	-1.3	10.1	-1.6
Cc1cccc(N(CC(=O)NC2CCCCC2)C(=O)CCC(=O)Nc2nccs2)c1	x	-6.2	-2.3	3.4	x	x
Cc1cc(C(=O)NN=C2CCCCC2)c2ccccc2n1	0.2	x	2.4	3.2	79.5*	0.4
O=C(N/N=C/c1cc([N+](=O)[O-])ccc1O)c1ccc(COc2ccc3c(c2)CCC3)o1	x	86.5*	26.0	6.9	x	x
Cc1ccc2cc(C#N)c(N3CCCN(C(=S)NCCCN(C)C)CC3)nc2c1	x	-7.9	-9.1	8.5	x	x
Cc1ccc2nc(-c3ccc(N4C(=N)SC5CS(=O)(=O)CC54)cc3)sc2c1 (centres undefined)	5.4	-101.2	-95.6	1.4	-70.7	-1.1
CC(C)Cc1ccc(C(C)C(=O)Nc2ccccc2O)cc1 (centres undefined)	37.8*	-4.3	4.8	-1.9	x	10.8
CCOc1ccc(CC(=O)Nc2ccc(NC(=O)c3ccco3)cc2)cc1OCC	-0.5	65.9*	-13.6	1.0	8.7	-1.1
COc1ccc(NC(=O)c2cc(-c3ccccc3Cl)on2)cc1	x	-125.4	-93.2	-10.7	x	x
CC1(C)CC(=O)C(C(=S)Nc2ccccc2)=C(NCCN2CCOCC2)C1	34.7*	21.5	-14.8	-5.6	-5.8	0.1
COc1ccccc1OCCSc1nc2ccccc2n1CC(O)CO (centres undefined)	x	4.9	-28.7	3.4	x	x
O=C(NCC(c1ccco1)N1CCc2ccccc21)C(=O)Nc1ccc(F)cc1F (centres undefined)	x	-6.9	x	x	x	x
COc1ccccc1OCC(=O)NN=C(Cc1ccccc1)Cc1ccccc1	4.8	1.0	-32.1	5.6	9.3	0.2
COc1ccc(N(CC(=O)Nc2ccc(S(=O)(=O)N3CCOCC3)cc2)S(=O)(=O)c2ccc(F)cc2)cc1	8.9	19.9	-1.1	6.4	0.1	8.4
CCN1CCN(Cc2ccc(NC(=O)c3ccc(C)c(NC(=O)c4ccno4)c3)cc2C(F)(F)F)CC1	x	67.1*	x	x	x	x
COc1ccc2nc(-c3ccccc3)[nH]c2c1	8.2	-70.7	-115.7	4.0	-177.9	4.2
Cc1ccn2c(Nc3ccc4c(c3)OCO4)c(-c3ccccn3)nc2c1	3.6	-50.4	-48.9	-5.6	52.4*	-3.4
COc1ccc(/C=N/N(C)C2=NS(=O)(=O)c3ccccc32)cc1	x	-1.4	-35.9	6.5	x	x
N=c1ccn(Cc2ccc(Cl)cc2)cc1	67.6*	-10.9	-17.7	-4.8	-14.6	91.8*
CCOC(=O)c1c(NC(=O)c2ccc(S(=O)(=O)N3CCOCC3)cc2)sc2c1CCN(C)C2	32.9*	x	-14.1	2.0	-2.3	-3.5
COc1ccc(-n2nc3c(c2NC(=O)c2ccccc2S(=O)(=O)C(F)F)CS(=O)(=O)C3)cc1	x	-15.0	-34.3	-8.7	x	x
CC1CCN(c2ccc([N+](=O)[O-])cc2C(=O)O)CC1	4.1	21.3	-37.8	-2.8	-14.6	-1.2
CCC1=[N+](C)c2cccc3cccc(c23)N1C	40.7*	-8.1	-20.1	0.3	-4.3	36.8*
Cc1ccc(Cl)c(NC(=S)N(CCCN2CCOCC2)Cc2ccco2)c1	35.7*	5.2	-2.4	6.2	-9.4	10.8

Screening data: PubChem, several laboratories
